# Source: ChEMBL document CHEMBL3988442, “University of Dundee, Small-Polar-MMV Screening Library” (2021)
# For some of these results: Entries with a potency or affinity are not part of this list.
# Tests used:
# Set-up in all cases: scale not given: direction of the effect not stated beside the values
# [1] = molecular target: Protein translocase subunit SecA (Escherichia coli (strain K12)) (UniProt P10408); assay: Assay to Identify E. coli SecA ATPase Inhibitors; type: functional; settings: 30 µM
# Chain of Protein translocase subunit SecA (Escherichia coli (strain K12)) (P10408 whole entry): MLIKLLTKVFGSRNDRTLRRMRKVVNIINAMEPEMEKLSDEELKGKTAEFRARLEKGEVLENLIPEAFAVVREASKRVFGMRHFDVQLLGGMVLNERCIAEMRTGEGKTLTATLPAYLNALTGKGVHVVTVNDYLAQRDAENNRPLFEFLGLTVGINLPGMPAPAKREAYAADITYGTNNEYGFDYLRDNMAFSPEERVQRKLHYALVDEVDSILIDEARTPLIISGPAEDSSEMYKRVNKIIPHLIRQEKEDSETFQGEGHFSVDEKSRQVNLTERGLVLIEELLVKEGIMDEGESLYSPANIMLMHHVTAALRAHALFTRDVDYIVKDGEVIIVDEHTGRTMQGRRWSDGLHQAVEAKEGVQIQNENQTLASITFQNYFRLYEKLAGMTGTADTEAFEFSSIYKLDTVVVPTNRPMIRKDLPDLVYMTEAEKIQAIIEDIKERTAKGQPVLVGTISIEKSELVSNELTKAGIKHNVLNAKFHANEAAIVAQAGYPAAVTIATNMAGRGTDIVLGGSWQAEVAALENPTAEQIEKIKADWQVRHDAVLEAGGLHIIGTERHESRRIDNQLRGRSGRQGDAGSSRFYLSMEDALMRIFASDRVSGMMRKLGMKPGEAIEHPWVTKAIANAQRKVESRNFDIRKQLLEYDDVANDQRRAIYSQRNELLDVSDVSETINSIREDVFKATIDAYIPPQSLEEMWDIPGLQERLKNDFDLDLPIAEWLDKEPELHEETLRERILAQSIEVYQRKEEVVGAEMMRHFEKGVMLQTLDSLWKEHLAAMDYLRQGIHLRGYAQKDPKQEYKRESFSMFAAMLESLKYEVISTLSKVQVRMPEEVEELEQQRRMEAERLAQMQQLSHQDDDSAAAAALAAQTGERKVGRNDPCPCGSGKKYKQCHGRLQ
# [2] = molecular target: T1, Ubiquitin-activating enzyme e1, putative (Leishmania donovani (strain BPK282A1)) (UniProt E9BSI1); assay: Leishmania donovani Ubiquitin Activating Enzyme (LdE1); type: functional; settings: 30 µM
# T1 sequence (whole entry): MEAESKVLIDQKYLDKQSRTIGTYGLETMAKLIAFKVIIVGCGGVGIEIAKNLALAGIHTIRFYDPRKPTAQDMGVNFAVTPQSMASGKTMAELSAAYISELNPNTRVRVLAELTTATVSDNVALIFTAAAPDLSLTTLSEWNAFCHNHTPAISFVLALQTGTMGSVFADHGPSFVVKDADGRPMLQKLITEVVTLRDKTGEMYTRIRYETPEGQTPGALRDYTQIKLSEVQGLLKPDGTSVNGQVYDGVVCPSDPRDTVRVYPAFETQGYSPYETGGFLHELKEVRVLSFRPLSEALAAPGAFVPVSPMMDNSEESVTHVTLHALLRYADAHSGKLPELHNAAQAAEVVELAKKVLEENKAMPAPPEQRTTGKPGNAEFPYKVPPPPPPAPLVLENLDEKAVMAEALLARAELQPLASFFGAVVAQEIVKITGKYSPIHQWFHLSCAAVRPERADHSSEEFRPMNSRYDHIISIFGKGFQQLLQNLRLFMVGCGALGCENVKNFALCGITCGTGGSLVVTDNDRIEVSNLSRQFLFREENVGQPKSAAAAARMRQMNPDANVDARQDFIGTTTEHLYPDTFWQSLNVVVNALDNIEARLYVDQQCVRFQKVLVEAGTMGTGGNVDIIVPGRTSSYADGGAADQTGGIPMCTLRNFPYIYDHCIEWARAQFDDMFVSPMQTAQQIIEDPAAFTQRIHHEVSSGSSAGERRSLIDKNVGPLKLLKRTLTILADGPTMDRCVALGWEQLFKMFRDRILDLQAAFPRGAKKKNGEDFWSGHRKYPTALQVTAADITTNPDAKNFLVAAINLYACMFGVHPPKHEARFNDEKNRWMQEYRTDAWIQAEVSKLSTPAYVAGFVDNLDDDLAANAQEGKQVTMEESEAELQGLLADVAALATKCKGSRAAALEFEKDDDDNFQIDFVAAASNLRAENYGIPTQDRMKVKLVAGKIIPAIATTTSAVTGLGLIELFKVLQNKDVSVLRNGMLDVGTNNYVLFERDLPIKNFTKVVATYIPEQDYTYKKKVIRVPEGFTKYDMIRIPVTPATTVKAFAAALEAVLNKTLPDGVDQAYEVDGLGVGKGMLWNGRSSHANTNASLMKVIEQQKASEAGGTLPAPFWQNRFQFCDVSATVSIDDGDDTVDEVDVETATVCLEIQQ
# [3] = molecular target: T2, Aspartate--tRNA(Asp/Asn) ligase (Mycobacterium tuberculosis (strain ATCC 25618 / H37Rv)) (UniProt P9WFW3); assay: Assay for Asp RNA synthetase-1 from Mycobacterium tuberculosis; type: functional; settings: 30 µM; further: in the data most compounds retested in dose-response had high values
# T2 sequence (whole entry): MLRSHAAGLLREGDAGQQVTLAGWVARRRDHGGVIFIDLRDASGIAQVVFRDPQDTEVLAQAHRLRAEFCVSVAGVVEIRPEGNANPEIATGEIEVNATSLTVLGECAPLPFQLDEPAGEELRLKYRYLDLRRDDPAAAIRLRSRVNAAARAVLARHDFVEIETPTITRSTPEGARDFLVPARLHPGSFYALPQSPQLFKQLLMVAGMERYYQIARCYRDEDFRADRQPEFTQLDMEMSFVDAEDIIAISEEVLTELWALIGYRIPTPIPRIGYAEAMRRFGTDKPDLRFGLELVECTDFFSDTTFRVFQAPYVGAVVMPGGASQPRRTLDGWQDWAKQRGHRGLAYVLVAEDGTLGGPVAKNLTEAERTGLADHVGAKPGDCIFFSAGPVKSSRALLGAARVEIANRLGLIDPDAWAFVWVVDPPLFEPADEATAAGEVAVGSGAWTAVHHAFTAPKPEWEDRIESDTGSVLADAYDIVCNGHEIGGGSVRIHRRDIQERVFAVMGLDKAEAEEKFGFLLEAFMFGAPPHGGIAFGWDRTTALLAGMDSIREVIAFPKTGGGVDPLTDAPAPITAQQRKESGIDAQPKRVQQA
# [4] = molecular target: AMP-activated protein kinase, AMPK (Homo sapiens) (UniProt P54646+O43741+P54619+Q9UGJ0+Q9Y478+Q13131+Q9UGI9); assay: AMP-dependent Kinase enzyme assay. An in vitro enzyme assay that detects ADP turnover that is directly proportional to AMPK activity. This uses naive AMPK that is activated during the assay with MK-8722; type: functional; settings: 30 µM
# [5] = molecular target: Sialic acid-binding Ig-like lectin 9 (Homo sapiens) (UniProt Q9Y336); assay: Hs-Siglec9 ALPHAscreen SOP 20170721; settings: 10 µM
# Chain of Sialic acid-binding Ig-like lectin 9 (Homo sapiens) (Q9Y336 whole entry): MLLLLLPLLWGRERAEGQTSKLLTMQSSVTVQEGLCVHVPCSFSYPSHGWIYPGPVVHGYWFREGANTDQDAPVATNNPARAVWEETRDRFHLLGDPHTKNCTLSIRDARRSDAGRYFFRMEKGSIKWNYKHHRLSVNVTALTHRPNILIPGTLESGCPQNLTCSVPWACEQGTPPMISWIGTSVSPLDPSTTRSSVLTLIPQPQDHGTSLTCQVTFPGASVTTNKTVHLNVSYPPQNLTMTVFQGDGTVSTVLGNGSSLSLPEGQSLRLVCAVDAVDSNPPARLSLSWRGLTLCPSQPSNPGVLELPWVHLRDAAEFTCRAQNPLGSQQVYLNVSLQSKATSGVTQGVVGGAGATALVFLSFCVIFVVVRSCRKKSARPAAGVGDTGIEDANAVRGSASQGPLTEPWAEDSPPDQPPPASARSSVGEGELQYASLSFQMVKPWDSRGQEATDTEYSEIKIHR
# Trypanosoma cruzi = assay: Trypanosoma cruzi phosphomannomutase and mannose-1-phosphate guanylyltransferase assay; type: functional; settings: 10 µM
# [6] = molecular target: T3, Arginase-2, mitochondrial (Homo sapiens) (UniProt P78540); assay: in vitro enzyme assay to detect the production of urea directly proportional to the activity of Arginase II; type: functional; settings: 33.3 µM; further: in the data most compounds retested in dose-response had high values
# T3 sequence (whole entry): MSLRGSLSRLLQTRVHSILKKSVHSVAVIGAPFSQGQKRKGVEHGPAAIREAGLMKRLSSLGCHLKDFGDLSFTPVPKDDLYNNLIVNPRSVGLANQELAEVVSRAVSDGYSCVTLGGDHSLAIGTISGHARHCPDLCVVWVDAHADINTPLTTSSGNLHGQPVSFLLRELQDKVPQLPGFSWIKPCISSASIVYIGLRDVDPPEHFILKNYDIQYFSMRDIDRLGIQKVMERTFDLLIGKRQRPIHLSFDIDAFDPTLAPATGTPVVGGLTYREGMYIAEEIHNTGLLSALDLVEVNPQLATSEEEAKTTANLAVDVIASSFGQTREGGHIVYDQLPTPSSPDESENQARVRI
# [7] = molecular target: T4, Proteasome subunit beta (Trypanosoma cruzi) (UniProt O96673); assay: Trypanosoma cruzi proteasome chymotrypsin-like activity (TcProtChymo) assay.; further: in the data most compounds retested in dose-response had high values; type: functional; settings: 9.37 µM
# T4 sequence (whole entry): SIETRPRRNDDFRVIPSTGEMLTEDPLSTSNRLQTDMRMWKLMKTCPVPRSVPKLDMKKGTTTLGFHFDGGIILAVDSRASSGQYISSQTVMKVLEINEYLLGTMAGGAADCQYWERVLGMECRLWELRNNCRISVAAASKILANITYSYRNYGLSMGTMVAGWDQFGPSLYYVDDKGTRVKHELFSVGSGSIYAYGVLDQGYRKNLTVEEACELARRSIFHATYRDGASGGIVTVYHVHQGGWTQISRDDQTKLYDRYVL
# Homo sapiens = species on record: Homo sapiens; assay: To identify inhibition of the IFN signalling (Jak-Stat) pathway via expression of an eGFP reporter gene under the control of an IFN-stimulated response element (ISRE) containing MxA promoter.; type: functional; settings: 30 µM
# [8] = molecular target: Shiga toxin 2 (Escherichia coli O157:H7) (UniProt P09385+P09386); assay: E. coli 0.157:H7 Shiga Toxin SOP - stx2 screening assay; type: functional; settings: 30 µM
# [9] = molecular target: T5, Tyrosyl-tRNA synthetase, putative (Trypanosoma cruzi (strain CL Brener)) (UniProt Q4DSP6); assay: Trypanosoma cruzi tyrosyl tRNA synthetase (TcYRS) _High Tyrosine SOP; type: functional; settings: 30 µM; further: in the data most compounds retested in dose-response had high values
# T5 sequence (whole entry): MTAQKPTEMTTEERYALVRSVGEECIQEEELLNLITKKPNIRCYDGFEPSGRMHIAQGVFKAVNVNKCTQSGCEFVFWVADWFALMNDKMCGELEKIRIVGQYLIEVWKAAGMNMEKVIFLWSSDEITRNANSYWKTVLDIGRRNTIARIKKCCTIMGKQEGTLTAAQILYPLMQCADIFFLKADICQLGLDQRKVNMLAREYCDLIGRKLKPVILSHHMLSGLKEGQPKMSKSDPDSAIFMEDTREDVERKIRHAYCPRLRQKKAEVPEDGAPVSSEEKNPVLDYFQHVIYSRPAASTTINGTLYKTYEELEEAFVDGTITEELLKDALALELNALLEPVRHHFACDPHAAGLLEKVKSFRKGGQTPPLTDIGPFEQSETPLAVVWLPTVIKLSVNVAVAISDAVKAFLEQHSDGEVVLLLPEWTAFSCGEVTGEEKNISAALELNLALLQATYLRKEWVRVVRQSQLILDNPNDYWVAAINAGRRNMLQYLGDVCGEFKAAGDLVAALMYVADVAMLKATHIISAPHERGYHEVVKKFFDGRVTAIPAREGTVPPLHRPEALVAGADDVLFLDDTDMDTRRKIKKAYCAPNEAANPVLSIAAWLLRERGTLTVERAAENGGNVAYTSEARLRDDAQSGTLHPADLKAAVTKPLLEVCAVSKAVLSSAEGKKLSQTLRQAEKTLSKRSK
# [10] = molecular target: T5, Tyrosyl-tRNA synthetase, putative (Trypanosoma cruzi (strain CL Brener)); assay: Trypanosoma cruzi tyrosyl tRNA synthetase (TcYRS) SOP; type: functional; settings: 30 µM
# [11] = molecular target: Chromo domain-containing protein 1 (Saccharomyces cerevisiae (strain ATCC 204508 / S288c) (Baker's yeast)) (UniProt P32657); assay: ScCHD-1 Enzyme Inhibition Assay; type: functional; settings: 30 µM; further: in the data most compounds retested in dose-response had high values
# Chain of Chromo domain-containing protein 1 (Saccharomyces cerevisiae (strain ATCC 204508 / S288c) (Baker's yeast)) (P32657 whole entry, the tested form may be a part): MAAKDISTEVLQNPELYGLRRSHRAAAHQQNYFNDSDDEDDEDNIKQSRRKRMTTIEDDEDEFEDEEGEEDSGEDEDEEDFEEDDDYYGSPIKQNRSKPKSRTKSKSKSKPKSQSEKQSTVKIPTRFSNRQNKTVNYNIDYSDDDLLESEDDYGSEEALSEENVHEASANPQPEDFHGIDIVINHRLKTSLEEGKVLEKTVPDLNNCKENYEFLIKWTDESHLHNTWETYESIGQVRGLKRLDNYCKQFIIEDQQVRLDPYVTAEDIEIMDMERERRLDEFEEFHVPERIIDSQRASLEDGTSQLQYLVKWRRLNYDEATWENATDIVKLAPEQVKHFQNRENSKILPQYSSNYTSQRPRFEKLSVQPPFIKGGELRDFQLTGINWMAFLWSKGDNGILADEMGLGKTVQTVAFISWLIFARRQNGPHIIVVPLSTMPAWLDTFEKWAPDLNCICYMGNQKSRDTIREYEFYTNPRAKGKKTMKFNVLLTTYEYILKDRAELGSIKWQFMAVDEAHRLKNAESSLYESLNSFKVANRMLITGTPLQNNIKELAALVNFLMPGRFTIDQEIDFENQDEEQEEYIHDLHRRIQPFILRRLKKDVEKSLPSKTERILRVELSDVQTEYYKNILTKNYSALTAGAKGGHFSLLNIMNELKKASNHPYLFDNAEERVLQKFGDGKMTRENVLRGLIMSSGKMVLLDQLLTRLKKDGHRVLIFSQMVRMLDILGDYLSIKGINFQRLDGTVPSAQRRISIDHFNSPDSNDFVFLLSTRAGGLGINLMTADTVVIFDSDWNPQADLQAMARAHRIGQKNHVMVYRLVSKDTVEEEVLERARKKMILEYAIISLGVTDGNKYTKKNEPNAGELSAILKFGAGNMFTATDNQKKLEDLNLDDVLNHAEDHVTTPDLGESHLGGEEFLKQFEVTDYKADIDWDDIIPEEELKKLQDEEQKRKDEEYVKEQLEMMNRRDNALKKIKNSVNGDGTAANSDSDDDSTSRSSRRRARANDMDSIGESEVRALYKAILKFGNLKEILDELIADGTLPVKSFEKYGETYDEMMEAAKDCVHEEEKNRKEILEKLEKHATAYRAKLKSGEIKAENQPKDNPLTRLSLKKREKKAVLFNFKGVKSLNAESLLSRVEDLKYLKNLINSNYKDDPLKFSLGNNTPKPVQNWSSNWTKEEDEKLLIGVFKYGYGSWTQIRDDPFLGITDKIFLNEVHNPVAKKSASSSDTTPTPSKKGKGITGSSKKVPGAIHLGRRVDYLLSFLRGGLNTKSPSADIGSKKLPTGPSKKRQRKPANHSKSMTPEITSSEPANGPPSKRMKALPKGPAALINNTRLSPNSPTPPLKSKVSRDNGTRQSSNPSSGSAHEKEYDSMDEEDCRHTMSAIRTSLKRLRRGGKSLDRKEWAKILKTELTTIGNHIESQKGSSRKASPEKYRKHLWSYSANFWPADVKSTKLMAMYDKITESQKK
SMILES,Percent Effect [1] [%],Percent Effect [2] [%],Percent Effect [3] [%],Percent Effect [4] [%],Percent Effect [5] [%],Percent Effect (Trypanosoma cruzi) [%],Percent Effect [6] [%],Percent Effect [7] [%],Percent Effect (Homo sapiens) [%],Percent Effect [8] [%],Percent Effect [9] [%],Percent Effect [10] [%],Percent Effect [11] [%]
O=C(Nc1cccnc1)[C@H]1CN(Cc2nccs2)C[C@H]2OCC[C@@H]12,-4.22,2.67,-1.01,6.75,-6.59,-0.591,-0.233,3.61,15,-17.1,-2.13,-6.41,2.83
Cn1cc(N2CCC3(CCN(Cc4cccnc4)C3)C2=O)cn1 (configuration not stated),1.77,5.41,-4.84,7.18,-13.3,-4.79,1.59,25.1,2.62,-17,0,10.3,-1.3
O=C(c1ccnnc1)N1C[C@@H]2OCCN(CCN3CCCC3)[C@@H]2C1,3.18,0,0.474,-5.06,4.92,-2.64,-1.59,12.7,-3.96,-4.98,6.49,2.56,6.02
c1ccc(CN2CC[C@H]3CO[C@H](CNc4ncccn4)[C@H]3C2)nc1,-2.49,8,-3.84,2.38,4.32,-0.772,-54.3,9.74,-5.93,3.55,2.08,12.5,-8.55
O=C(CC1CC1)N[C@@H]1CN(Cc2ccncc2)C[C@@H]2CCCO[C@@H]21,0.104,5.33,-1.92,-0.724,-5.17,2.12,-47.1,8.38,-8.9,-6.38,5.21,7.5,-4.5
CO[C@H]1CCN(Cc2ccccn2)[C@@H]2CN(Cc3ccco3)C[C@H]12,-4.75,9.33,-1.34,0.435,4.87,-3.34,2.64,17.7,-12.9,-18.4,9.52,15.4,-1.8
Cc1noc(C)c1CN1CCOC2(CCCN(c3nccs3)C2)C1 (configuration not stated),-8.9,8,7.92,26.5,1.44,-6.18,-56.1,2.91,21.7,-14.3,-7.29,-30,-4.72
COCCN1C[C@@H]2[C@@H](OC)CCN(Cc3cccc(C)n3)[C@@H]2C1,-1.97,11,-0.137,-7.2,9.07,6.75,-2,12.1,-7.05,-22.1,7.29,13.6,-5.26
Cc1noc(C)c1CN1CC[C@@H]2O[C@@H](COCC(C)C)CC[C@@H]21,-2.23,0,-1.08,1.3,5.58,-1.16,-49.3,2.22,8.8,2.31,2.08,2.5,1.48
COc1ccc(C2SCC(=O)Nc3ccsc32)cc1 (configuration not stated),-5.35,-12,4.36,29,5.11,-5.5,1.94,13.9,30.7,-15.2,10.6,2.56,11.2
Cc1ccc(N2CCO[C@H]3CN(Cc4ccncc4)C[C@H]32)nn1,-2.06,2.7,2.28,3.63,-2.84,-2.83,1.59,19.6,4.04,-5.64,8.65,10.3,-5.13
CN(C)c1nccc(N2CCO[C@H]3CN(Cc4ccsc4)C[C@H]32)n1,-0.682,8.22,-1.5,2.33,8.35,1.59,-0.399,19.9,2.38,-97.8,8.33,13.6,-5.92
Cc1cc(CN2CC[C@H]3OCC[C@@]3(C(=O)NC(C)C)C2)no1,-1.37,15.6,0.364,0.843,5.07,0.888,4.52,10.4,16.3,-28.2,5.29,11.5,-5.46
Cc1ccccc1CC(=O)N1CCN(C2CCOC2=O)CC1 (configuration not stated),-3.96,13.5,-0.136,-7.8,2.56,-5.75,-2.81,7.03,11.9,23.2,10.3,16.1,-7.37
COc1cccc(CCNCc2c(C)nn(C)c2N(C)C)c1,-3.25,10.5,-2.61,-2.73,0.941,-4.13,-3.45,13.4,-20.1,28.4,3.43,12.2,-4.73
c1cnc(NC[C@@H]2CCC[C@@H]3CN(Cc4cc[nH]n4)C[C@@H]32)nc1,-1.01,10.8,-0.521,-5.7,-5.33,5.66,4.17,7.69,6.51,-15,10.9,15.8,-6.02
COc1ccccc1C1SCC(=O)Nc2n[nH]cc21 (configuration not stated),-5.34,5.26,6.47,16.6,-1.26,-2.63,15.4,12.6,-13.4,5.55,3.19,2.6,-2.61
c1cc(CN2C[C@@H]3COC[C@]3(COCC3CC3)C2)ccn1,1.31,14.7,-0.406,-2.54,-3.01,-4.13,-1.58,7.58,-2.49,-47.3,2.12,7.69,-2.5
CC(=O)N1CCOCC2(CN(Cc3ccccn3)CCO2)C1 (configuration not stated),-4.37,-2.67,0.233,-1.22,-2.37,4.25,2.33,9.74,-30.1,-6.22,2.08,2.5,-3.93
